# PubChem BioAssay (Tox21)
# Where “and” joins values, the source holds several entries; their conditions need not be identical. Equal entries are not always repeated. A number with no mark means an inactive call. Records with an inconclusive call do not appear. A call without a number means that no potency is given here. Calls of active or inactive are those of the source. Unless noted, calls follow the shape of the dose curve; as a rule, active = well fitted curve in the direction sought with a large enough effect in the repeat runs; inconclusive = weak or mixed curves; inactive = no such curve, though single readings can be large; an effect the other way counts as inactive or inconclusive.
# Legend:
# [1] = Caspase-3/7 induction in HepG2 cells by small molecules, qHTS assay (AID 1346978); also: nearly all actives have a fitted effect of over 15% in size
# Method in brief: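 Wild-type HepG2 cells, 2,000/well, settled 5 hr at 37 C and 5% CO2, then compound-treated for 17 hr; caspase-3/7 activity read by luminescent Caspase-Glo 3/7 after 30 min at room temperature.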
# [2] = Caspase-3/7 induction in CHO-K1 cells by small molecules, qHTS cell viability counter screen (AID 1346979); also: nearly all actives have a fitted effect of over 35% in size
# Method in brief: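 Cells (CHO-K1, wild type) are plated at 1,500 per well and incubated 5hr. Test compounds in DMSO are then pinned in, followed by 16hr at 37C and 5% CO2. Viability is read by CellTiter-Fluor fluorescence after 1hr.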
# [3] = Caspase-3/7 induction in HepG2 cells by small molecules, qHTS cell viability counter screen (AID 1346981); also: series mostly up to about 92 µM; nearly all actives have a fitted effect of over 30% in size
# Method in brief: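 HepG2, WT, 2,000 cells/well; 5 hr pre-incubation 37 C/5% CO2; compound pin-transferred from DMSO; 16 hr exposure; CellTiter-Fluor, 1 hr; fluorescence read.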
# [4] = target: Nuclear receptor subfamily 1 group I member 2 (Homo sapiens) (UniProt O75469); assay: Human pregnane X receptor (PXR) small molecule agonists, qHTS assay (AID 1346982); also: nearly all actives have a fitted effect of over 35% in size; also: potency is read from the fitted curve at half-maximal effect
# Chain of Nuclear receptor subfamily 1 group I member 2 (Homo sapiens) (O75469 whole entry, looked up): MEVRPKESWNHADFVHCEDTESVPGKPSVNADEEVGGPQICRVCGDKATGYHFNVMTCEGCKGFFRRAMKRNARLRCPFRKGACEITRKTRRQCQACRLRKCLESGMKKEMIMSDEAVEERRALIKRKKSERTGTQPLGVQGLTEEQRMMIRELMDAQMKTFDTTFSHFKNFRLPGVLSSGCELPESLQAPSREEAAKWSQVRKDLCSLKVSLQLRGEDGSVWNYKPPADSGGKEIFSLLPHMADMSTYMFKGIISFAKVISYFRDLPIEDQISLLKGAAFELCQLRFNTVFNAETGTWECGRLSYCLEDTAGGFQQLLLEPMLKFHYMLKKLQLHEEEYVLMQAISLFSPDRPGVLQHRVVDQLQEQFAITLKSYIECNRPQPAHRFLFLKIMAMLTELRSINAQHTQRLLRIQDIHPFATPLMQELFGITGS
# Method in brief: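 Luciferase signal from ONE-Glo (30 min, room temperature) measured activation of hPXR-driven CYP3A4 reporter expression in PXR-Luc HepG2 cells treated with compounds for 24 hr at 37 C.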
# [5] = target: Acetylcholinesterase (Homo sapiens) (UniProt P22303); assay: Acetylcholinesterase (AChE) small molecule antagonists: colormetric cell-based qHTS assay (AID 1347395; calls by dose curve; also: nearly all actives have a fitted effect of over 30% in size; also: potency is read from the fitted curve at half-maximal effect)
# Chain of Acetylcholinesterase (Homo sapiens) (P22303 whole entry, looked up): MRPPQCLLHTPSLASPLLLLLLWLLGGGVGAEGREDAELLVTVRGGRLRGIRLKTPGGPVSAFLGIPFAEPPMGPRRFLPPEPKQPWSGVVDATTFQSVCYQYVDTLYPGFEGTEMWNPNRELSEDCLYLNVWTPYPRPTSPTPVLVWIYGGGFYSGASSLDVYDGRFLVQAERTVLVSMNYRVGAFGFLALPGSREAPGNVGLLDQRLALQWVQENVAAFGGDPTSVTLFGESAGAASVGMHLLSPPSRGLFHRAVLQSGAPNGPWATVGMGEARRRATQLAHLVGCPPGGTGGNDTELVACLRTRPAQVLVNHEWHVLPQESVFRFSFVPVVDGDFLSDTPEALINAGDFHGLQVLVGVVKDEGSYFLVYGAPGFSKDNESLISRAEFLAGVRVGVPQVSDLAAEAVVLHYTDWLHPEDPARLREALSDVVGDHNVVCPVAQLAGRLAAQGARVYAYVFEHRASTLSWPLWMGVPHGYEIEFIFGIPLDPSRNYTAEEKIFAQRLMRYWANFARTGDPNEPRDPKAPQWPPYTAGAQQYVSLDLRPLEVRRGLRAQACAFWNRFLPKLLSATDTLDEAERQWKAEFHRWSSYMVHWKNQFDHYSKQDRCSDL
# Method in brief: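 Colorimetric read-out: DTNB detects thiocholine released when cellular AChE in SH-SY5Y cells hydrolyses acetylthiocholine. Cells attached overnight, received compound for 30 min at 37 C, then substrate mix for 90 min at 37 C.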
# [6] = target: Acetylcholinesterase (Homo sapiens) (UniProt P22303); assay: Acetylcholinesterase (AChE) small molecule antagonists: fluorescence cell-based qHTS assay (AID 1347398; calls by dose curve; also: nearly all actives have a fitted effect of over 50% in size; also: potency is read from the fitted curve at half-maximal effect); conditions: Potency: AChE activity; outcome: AChE activity
# Method in brief: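 SH-SY5Y cells (2000/well), attached overnight, incubated with compound 30 min at 37 C. Acetylthiocholine plus Thiolite Green then added for 40 min at room temperature. Thiocholine fluorescence (Ex/Em 490/520 nm) reports cellular AChE activity.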
# [7] = target: Acetylcholinesterase (Homo sapiens) (UniProt P22303); assay: Acetylcholinesterase (AChE) small molecule antagonists: enzyme-based qHTS assay with human liver microsomes (AID 1347399; calls by dose curve; also: nearly all actives have a fitted effect of over 60% in size); conditions: Potency: qHTS inhibition; outcome: qHTS inhibition
# Method in brief: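 Recombinant human AChE (50 mU/mL in the enzyme mix) and human liver microsomes (0.25 mg/mL final) were preincubated with compound and NADPH (0.25 mg/mL final) for 30 min at 37 C. Acetylthiocholine/DTNB was then added; thiocholine was read colorimetrically after 10 min at room temperature.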
# [8] = target: Cytochrome P450 2D6 (Homo sapiens) (UniProt P10635); assay: Cytochrome P450 Family 2 Subfamily D Member 6 (CYP2D6) small molecule antagonists: luciferase reporter qHTS assay (AID 1671196); also: nearly all actives have a fitted effect of over 50% in size; also: potency is read from the fitted curve at half-maximal effect
# Chain of Cytochrome P450 2D6 (Homo sapiens) (P10635 whole entry, looked up): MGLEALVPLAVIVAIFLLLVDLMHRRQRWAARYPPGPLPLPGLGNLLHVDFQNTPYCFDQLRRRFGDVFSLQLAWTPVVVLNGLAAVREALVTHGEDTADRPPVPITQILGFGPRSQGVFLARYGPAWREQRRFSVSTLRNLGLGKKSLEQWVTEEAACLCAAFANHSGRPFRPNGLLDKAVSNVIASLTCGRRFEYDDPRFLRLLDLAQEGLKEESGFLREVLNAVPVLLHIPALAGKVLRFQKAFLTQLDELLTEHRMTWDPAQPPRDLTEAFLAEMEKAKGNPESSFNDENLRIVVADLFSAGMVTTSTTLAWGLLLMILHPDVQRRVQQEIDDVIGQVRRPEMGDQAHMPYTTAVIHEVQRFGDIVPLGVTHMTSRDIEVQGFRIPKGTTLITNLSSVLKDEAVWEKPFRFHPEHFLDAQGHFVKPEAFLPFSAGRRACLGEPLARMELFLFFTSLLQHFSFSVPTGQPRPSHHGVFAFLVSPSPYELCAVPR
# Method in brief: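 Read-out is luminescence from luciferin formed by CYP2D6 turnover of a proluciferin substrate, recorded as relative luminescence units. Reactions ran 1 h at room temperature after NADPH regeneration solution was added.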
# [9] = target: Cytochrome P450 2C9 (Homo sapiens) (UniProt P11712); assay: Cytochrome P450 Family 2 Subfamily C Member 9 (CYP2C9) small molecule antagonists: luciferase reporter qHTS assay (AID 1671198); also: nearly all actives have a fitted effect of over 50% in size; also: potency is read from the fitted curve at half-maximal effect
# Chain of Cytochrome P450 2C9 (Homo sapiens) (P11712 whole entry, looked up): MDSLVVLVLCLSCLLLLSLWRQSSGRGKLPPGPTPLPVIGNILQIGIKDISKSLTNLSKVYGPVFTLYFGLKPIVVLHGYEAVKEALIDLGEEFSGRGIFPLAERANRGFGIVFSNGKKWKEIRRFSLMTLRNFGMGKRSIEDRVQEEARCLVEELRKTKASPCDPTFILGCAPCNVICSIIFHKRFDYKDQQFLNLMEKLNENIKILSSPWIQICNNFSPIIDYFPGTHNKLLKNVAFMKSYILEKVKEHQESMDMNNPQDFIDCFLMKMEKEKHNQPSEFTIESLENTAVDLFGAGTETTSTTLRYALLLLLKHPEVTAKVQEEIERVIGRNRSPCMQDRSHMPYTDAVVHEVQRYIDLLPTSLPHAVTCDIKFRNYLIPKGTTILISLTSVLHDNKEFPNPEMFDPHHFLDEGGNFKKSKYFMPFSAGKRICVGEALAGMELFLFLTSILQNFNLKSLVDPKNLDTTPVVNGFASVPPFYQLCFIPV
# Method in brief: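 P450-Glo proluciferin substrate with CYP2C9 enzyme; 10 min RT preincubation, then NADPH regeneration 1 h at 37C; luciferin detection reagent 20 min RT, luminescence in relative luminescence units.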
# [10] = target: Cytochrome P450 1A2 (Homo sapiens) (UniProt P05177); assay: Cytochrome P450 Family 1 Subfamily A Member 2 (CYP1A2) small molecule antagonists: luciferase reporter qHTS assay (AID 1671199); also: nearly all actives have a fitted effect of over 50% in size; also: potency is read from the fitted curve at half-maximal effect
# Chain of Cytochrome P450 1A2 (Homo sapiens) (P05177 whole entry, looked up): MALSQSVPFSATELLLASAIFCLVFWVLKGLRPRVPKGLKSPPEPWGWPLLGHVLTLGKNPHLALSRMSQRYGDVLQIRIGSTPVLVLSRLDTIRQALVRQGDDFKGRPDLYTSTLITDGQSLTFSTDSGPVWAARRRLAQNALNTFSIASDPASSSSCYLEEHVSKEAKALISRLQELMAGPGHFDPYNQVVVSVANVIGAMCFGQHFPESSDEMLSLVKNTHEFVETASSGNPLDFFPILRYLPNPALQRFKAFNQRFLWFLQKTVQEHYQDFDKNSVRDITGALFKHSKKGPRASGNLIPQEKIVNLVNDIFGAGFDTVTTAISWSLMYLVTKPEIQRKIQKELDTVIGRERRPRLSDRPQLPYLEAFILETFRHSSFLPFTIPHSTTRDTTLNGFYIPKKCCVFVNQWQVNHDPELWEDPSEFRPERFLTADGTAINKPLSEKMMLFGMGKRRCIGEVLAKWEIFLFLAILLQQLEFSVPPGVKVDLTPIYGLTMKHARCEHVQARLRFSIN
# Method in brief: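 P450-Glo CYP1A2, 1536-well qHTS: enzyme/proluciferin substrate + cpd (DMSO), 10 min RT; NADPH regen, 1 h RT; detection reagent, 20 min; luminescence, RLU.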
# [11] = target: Voltage-gated inwardly rectifying potassium channel KCNH2 (Homo sapiens) (UniProt Q12809); assay: Human Ether-a-go-go-Related Gene (hERG) channel small molecule antagonists: fluorescence cell-based qHTS assay (AID 1671200)
# Chain of Voltage-gated inwardly rectifying potassium channel KCNH2 (Homo sapiens) (Q12809 whole entry, looked up): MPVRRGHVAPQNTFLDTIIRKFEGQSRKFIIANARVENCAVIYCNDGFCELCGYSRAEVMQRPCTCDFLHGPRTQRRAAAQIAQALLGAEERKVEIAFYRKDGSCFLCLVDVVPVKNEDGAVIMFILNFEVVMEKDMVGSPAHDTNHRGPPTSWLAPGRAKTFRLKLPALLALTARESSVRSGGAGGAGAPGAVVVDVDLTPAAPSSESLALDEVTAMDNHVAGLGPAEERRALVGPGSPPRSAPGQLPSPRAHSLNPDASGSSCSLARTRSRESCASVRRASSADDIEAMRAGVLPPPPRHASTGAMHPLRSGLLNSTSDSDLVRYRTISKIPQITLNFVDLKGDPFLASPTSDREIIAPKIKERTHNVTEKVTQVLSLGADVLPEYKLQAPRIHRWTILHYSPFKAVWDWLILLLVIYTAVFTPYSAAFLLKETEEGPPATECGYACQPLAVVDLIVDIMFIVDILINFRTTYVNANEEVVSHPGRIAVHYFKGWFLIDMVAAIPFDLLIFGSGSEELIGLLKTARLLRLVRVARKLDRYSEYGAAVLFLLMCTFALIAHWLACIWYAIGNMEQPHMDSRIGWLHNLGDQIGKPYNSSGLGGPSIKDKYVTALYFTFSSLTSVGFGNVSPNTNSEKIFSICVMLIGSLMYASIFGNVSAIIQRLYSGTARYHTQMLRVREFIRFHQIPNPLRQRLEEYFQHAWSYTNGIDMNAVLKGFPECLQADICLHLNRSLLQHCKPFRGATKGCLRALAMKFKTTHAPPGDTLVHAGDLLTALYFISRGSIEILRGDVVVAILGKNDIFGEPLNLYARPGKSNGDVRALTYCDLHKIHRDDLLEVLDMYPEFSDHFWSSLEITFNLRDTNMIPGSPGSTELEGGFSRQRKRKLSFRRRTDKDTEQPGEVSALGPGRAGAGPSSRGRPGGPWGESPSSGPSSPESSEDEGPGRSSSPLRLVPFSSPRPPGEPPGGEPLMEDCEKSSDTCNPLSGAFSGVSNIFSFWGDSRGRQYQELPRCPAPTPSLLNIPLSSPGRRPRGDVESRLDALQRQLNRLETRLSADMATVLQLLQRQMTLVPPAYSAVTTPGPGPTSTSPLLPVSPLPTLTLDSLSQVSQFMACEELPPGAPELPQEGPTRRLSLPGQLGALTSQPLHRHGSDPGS
# Method in brief: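 Channel function was assessed by thallium flux. Cells seeded the previous day and kept at 37 C took up FluxOR II dye over 1 h in the dark at room temperature, then sat another 10 min before stimulation.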
# [12] = target: Cytochrome P450 3A4 (Homo sapiens) (UniProt P08684); assay: Cytochrome P450 Family 3 Subfamily A Member 4 (CYP3A4) small molecule antagonists: luciferase reporter qHTS assay (AID 1671201); also: nearly all actives have a fitted effect of over 50% in size; also: potency is read from the fitted curve at half-maximal effect
# Chain of Cytochrome P450 3A4 (Homo sapiens) (P08684 whole entry, looked up): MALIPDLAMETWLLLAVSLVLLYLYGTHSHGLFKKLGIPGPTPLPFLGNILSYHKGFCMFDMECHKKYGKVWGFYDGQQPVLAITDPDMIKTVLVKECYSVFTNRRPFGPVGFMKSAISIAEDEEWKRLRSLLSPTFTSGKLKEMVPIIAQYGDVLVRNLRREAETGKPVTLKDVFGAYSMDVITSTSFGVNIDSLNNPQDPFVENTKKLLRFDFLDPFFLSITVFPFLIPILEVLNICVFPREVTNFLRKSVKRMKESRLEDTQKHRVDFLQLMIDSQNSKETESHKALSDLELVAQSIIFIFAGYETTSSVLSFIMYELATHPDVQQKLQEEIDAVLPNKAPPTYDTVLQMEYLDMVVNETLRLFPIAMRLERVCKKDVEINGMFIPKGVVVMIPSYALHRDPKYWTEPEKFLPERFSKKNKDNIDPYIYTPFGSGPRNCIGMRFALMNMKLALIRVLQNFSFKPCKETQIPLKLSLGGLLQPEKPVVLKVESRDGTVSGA
# Method in brief: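 Compounds in DMSO were pin-transferred onto CYP3A4 enzyme-substrate mix and held 10 min at room temperature. NADPH regenerating solution started the reaction for 1 h; luciferin detection reagent stopped it, and luminescence was read after 20 min.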
# [13] = target: Cytochrome P450 2C19 (Homo sapiens) (UniProt P33261); assay: Cytochrome P450 Family 2 Subfamily C Member 19 (CYP2C19) small molecule antagonists: luciferase reporter qHTS assay (AID 1671197); also: nearly all actives have a fitted effect of over 65% in size; also: potency is read from the fitted curve at half-maximal effect
# Chain of Cytochrome P450 2C19 (Homo sapiens) (P33261 whole entry, looked up): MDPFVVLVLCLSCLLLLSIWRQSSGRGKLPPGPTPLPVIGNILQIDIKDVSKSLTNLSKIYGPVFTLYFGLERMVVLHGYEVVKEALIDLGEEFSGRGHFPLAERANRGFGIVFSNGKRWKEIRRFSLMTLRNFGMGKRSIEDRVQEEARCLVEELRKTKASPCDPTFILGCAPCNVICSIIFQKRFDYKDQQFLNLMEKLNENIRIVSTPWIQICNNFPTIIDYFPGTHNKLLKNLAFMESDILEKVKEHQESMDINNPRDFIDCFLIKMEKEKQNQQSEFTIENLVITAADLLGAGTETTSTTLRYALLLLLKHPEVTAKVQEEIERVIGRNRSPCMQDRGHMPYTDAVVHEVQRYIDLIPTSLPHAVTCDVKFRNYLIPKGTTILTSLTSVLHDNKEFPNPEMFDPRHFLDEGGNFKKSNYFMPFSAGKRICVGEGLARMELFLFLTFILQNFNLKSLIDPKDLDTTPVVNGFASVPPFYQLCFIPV
# Method in brief: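 P450-Glo CYP2C19 system: enzyme-substrate mix with compound 10 min at room temperature, then NADPH regeneration solution, 1 h at 37C. Proluciferin-to-luciferin conversion detected by luminescence after 20 min with detection reagent; ketoconazole as positive control.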
# [14] = target: Acetylcholinesterase (Homo sapiens) (UniProt P22303); assay: Acetylcholinesterase (AChE) small molecule antagonists: enzyme-based qHTS assay (AID 1347397; calls by dose curve; also: nearly all actives have a fitted effect of over 55% in size; also: potency is read from the fitted curve at half-maximal effect); conditions: Potency: AChE enzyme activity inhibition; outcome: AChE enzyme activity inhibition
# Method in brief: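 Recombinant human AChE (50 mU/mL) preincubated with compound 30 min at room temperature; acetylthiocholine plus DTNB then added, and thiocholine formation read colorimetrically after 10 min at room temperature. DMSO served as vehicle control.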
# [15] = Caspase-3/7 induction in CHO-K1 cells by small molecules, qHTS assay (AID 1346980); also: nearly all actives have a fitted effect of over 15% in size
# Method in brief: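 Wild-type CHO-K1 cells exposed to compounds for 17hr at 37 C, 5% CO2. Caspase-3/7 activity then measured by Caspase-Glo 3/7 luminescence after 30min at room temperature.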
# [16] = target: Nuclear receptor subfamily 1 group I member 2 (Rattus norvegicus) (UniProt Q9R1A7); assay: Rat pregnane X receptor (rPXR) activation by small molecules, qHTS assay (AID 1346983); conditions: rPXR luciferase reporter cells, One-Glo luminescence, 24 h; stronger effect = higher value; also: nearly all actives have a fitted effect of over 20% in size
# Method in brief: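 Cell-based rPXR activation assay: rPXR cells, 2,000 per well, rested 5hr at 37 C, then exposed to compounds in DMSO for 24 hr at 37 C. Luciferase activity read by One-Glo luminescence after 30 min at room temperature.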
# [17] = target: Nuclear receptor subfamily 1 group I member 2 (Homo sapiens) (UniProt O75469); assay: CYP3A4 induction through human pregnane X receptor (PXR) by small molecules, qHTS assay (AID 1346984); also: nearly all actives have a fitted effect of over 40% in size; also: potency is read from the fitted curve at half-maximal effect
# Method in brief: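 Luminescence readout: luciferase signal after One-Glo (30 min, room temperature), following 3 h at 37C with 3uM final Luciferin-IPA P450 substrate. Cells were DPX-2 (HepG2, PXR/CYP3A4-luc co-transfected) dosed for 24 h.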
# [18] = target: Nuclear receptor subfamily 1 group I member 2 (Homo sapiens) (UniProt O75469); assay: Human pregnane X receptor (PXR) activation by small molecules, qHTS assay (AID 1346985); also: nearly all actives have a fitted effect of over 40% in size; also: potency is read from the fitted curve at half-maximal effect
# Method in brief: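 DPX-2 cells (HepG2 co-transfected with a PXR response element and a CYP3A4-promoter luciferase construct) were seeded at 2,000 per well, rested 5 hr at 37C, then exposed to DMSO-dissolved compounds for 24 hr. Activation was read as luciferase luminescence.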
Compound,outcome [1],Potency [2],Potency [3],Potency [4],Potency [5],Potency [6],Potency [7],Potency [8],Potency [9],Potency [10],Potency [11],Potency [12],Potency [13],Potency [14],outcome [15],max activation [16] [%],Potency [17],Potency [18]
C=C(Cl)CCl,inactive,inactive,inactive,inactive,inactive,inactive,inactive,inactive,inactive,inactive,inactive,inactive,,,,,,
CC(C)(C1CCC(O)CC1)C1CCC(O)CC1 (centres undefined),inactive,inactive,inactive,,inactive,inactive,inactive,inactive,,inactive,inactive,inactive,71 µM (active),,,,,
C/C=C/CC#N,inactive,inactive,inactive,,inactive,inactive,inactive,inactive,inactive,,inactive,inactive,inactive,inactive,,,,
CC1=C2[C@H]3OC(=O)[C@@H](C)[C@@H]3CC[C@@]2(C)C=CC1=O,,inactive,inactive,7.5 µM (active),inactive,inactive,inactive,,,,inactive,,inactive,inactive,inactive,8.61,11.2 µM (active),2.82 µM (active)
COc1cc(CCN)cc(OC)c1OC,inactive,inactive,inactive,inactive,inactive,inactive,inactive,inactive,inactive,,inactive,inactive,inactive,,,,,
Oc1ccc2c3c1O[C@H]1[C@@H](O)C=C[C@H]4[C@@H](C2)NCC[C@@]341,inactive,,inactive,,,,,,inactive,inactive,,inactive,inactive,,,,,
CCC(=O)c1ccc(Cl)cc1,inactive,inactive,inactive,,inactive,inactive,inactive,,inactive,inactive,inactive,inactive,inactive,inactive,,,,
CC(C)(N)Cc1ccccc1Cl,,inactive,inactive,inactive,inactive,inactive,inactive,4.36 µM (active),inactive,,inactive,inactive,inactive,inactive,inactive,,,
CC[C@@H](CO)NC(=O)[C@@H]1C=C2c3cccc4c3c(cn4C)C[C@H]2N(C)C1,inactive,inactive,inactive,,2.45 µM (active),1.1 µM (active),inactive,6.92 µM (active),,,inactive,,inactive,4.36 µM (active),,4.36,inactive,inactive
C=CC1(C)OC(=O)N(c2cc(Cl)cc(Cl)c2)C1=O (centres undefined),inactive,inactive,inactive,,inactive,inactive,inactive,inactive,inactive,5.61 µM (active) and 6.33 µM (active),,,7.92 µM (active) and 12.6 µM (active),inactive,,,,
C=CCN1CC[C@]23CCCC[C@H]2[C@H]1Cc1ccc(O)cc13,inactive,inactive,inactive,,,,,,inactive,,inactive,,,,,-1.31,,
COC1=CC(=O)O[C@@H](/C=C/c2ccccc2)C1,inactive,,inactive,24.7 µM (active),inactive,inactive,inactive,,32.2 µM (active),28.7 µM (active),inactive,inactive,5.72 µM (active),inactive,inactive,,,
CCOP(=S)(OCC)SCCl,inactive,,inactive,,,inactive,inactive,inactive,14.2 µM (active),25.2 µM (active),inactive,11.2 µM (active),35.6 µM (active),,inactive,,,
C[C@H](CN1CCOCC1)C(C(=O)N1CCCC1)(c1ccccc1)c1ccccc1,inactive,inactive,inactive,,inactive,,inactive,43.3 µM (active),,inactive,inactive,,96.9 µM (active),inactive,,,,
CN(C)C1CCCCC1,inactive,inactive,inactive,,,inactive,inactive,inactive,inactive,,inactive,inactive,inactive,inactive,,,,
CCOC(=O)C(SP(=S)(OC)OC)c1ccccc1 (centres undefined),inactive,inactive,inactive,,31.7 µM (active),22.4 µM (active),,44.8 µM (active),1.26 µM (active),,,2.83 µM (active),0.283 µM (active),71 µM (active),,,,
CCOc1cc(OP(=S)(OC)OC)nc(CC)n1,,inactive,inactive,inactive,,inactive,inactive,inactive,,,inactive,inactive,35.6 µM (active),inactive,,,,
c1ccc2c(c1)CCNC2,,inactive,inactive,,inactive,inactive,inactive,7.28 µM (active),32.5 µM (active),,,,57.9 µM (active),inactive,inactive,,,
[O-][Br+2]([O-])O,,inactive,inactive,inactive,,inactive,inactive,inactive,inactive,inactive,inactive,inactive,inactive,inactive,inactive,,,
CC(C)(O)C(Cl)(Cl)Cl,,,inactive,,inactive,inactive,inactive,inactive,inactive,,,inactive,inactive,inactive,inactive,-2.13,inactive,inactive
Cc1ccc(S(=O)(=O)N[C@@H](CCCCN)C(=O)CCl)cc1,,,inactive,inactive,inactive,,inactive,17.4 µM (active),inactive,inactive,inactive,,38.9 µM (active),,inactive,-2.32,inactive,inactive
Clc1ccc(C(Cl)(Cl)Cl)cn1,,,inactive,inactive,inactive,inactive,inactive,inactive,inactive,7.96 µM (active),inactive,,inactive,,inactive,,,
Cl/C=C/CCl,,,inactive,inactive,,inactive,inactive,,inactive,,inactive,inactive,inactive,inactive,,,,
COc1ccc2c(C(=O)c3ccc(Cl)cc3)c(C)n(CC(=O)O)c2c1,,inactive,inactive,inactive,,,inactive,inactive,15.5 µM (active),,inactive,inactive,,inactive,inactive,,,
CCCC(C)C1(CC)C(=O)N=C(S)NC1=O (centres undefined),,inactive,inactive,,,,,,,,inactive,,,,,-4.4,,
C=CC=O,,inactive,inactive,inactive,,inactive,inactive,inactive,inactive,,,inactive,inactive,inactive,,,,
